{"source": "ChEMBL document CHEMBL1157539", "about": "“Thousands of chemical starting points for antimalarial lead identification” (Nature, 2010)"}
{"test_system": "HepG2", "assay": "GSK_TCMDC: Percent inhibition of human HepG2 cell line. Test compounds present at 10uM.", "type": "functional", "units": {"Inhibition": "%"}}
{"smiles": "O=C(/C=C/c1ccc(-c2nc3ccc(Cl)cc3[nH]2)cc1)NC1CCN(Cc2ccccc2)CC1", "Inhibition": 3}
{"smiles": "CS(=O)(=O)CCNC(=O)c1ccc(-c2cc3c(Nc4ccc5c(cnn5Cc5ccccc5)c4)ncnc3cn2)o1.Cl", "Inhibition": 6}
{"smiles": "Cc1ccc(C(C)C)c(Oc2cnc(NC(CO)c3ccccc3)nc2N)c1", "note": "(stereo not given)", "Inhibition": 27}
{"smiles": "CC1CCCN(C(=O)c2cc(-c3ccccn3)nc3c(Cl)cccc23)C1", "note": "(stereo not given)", "Inhibition": 2}
{"smiles": "CN1c2ccc([N+](=O)[O-])cc2C(C)(C)C12C=Cc1cc(Br)cc([N+](=O)[O-])c1O2", "note": "(stereo not given)", "Inhibition": 0}
{"smiles": "COc1ccc2nccc(N3CCN(CCNCc4ccc5c(n4)NC(=O)CS5)CC3)c2c1.Cl", "Inhibition": 18}
{"smiles": "O=C(Nc1cccc(CN2CCCN(Cc3ccccc3)CC2)c1)c1ccc(-c2ccccc2)cc1.O=C(O)C(F)(F)F", "Inhibition": 45}
{"smiles": "O=C(Nc1ccc(Br)cc1)N(CCN1CCOCC1)CC(O)COc1ccc(Cl)c(F)c1.O=C(O)C(F)(F)F", "note": "(stereo not given)", "Inhibition": 3}
{"smiles": "COc1cc(C(=O)Nc2cccc(-c3nc4ccccc4[nH]3)c2)cc(OC)c1OC", "Inhibition": 25}
{"smiles": "CCN(CC)S(=O)(=O)n1ncc2c3c(N)nc(N)nc3ccc21.Cl", "Inhibition": 67}
{"smiles": "CN1CCN(c2ccnc3ccc(NC(=O)Nc4ccc5c(c4)CCC5=O)cc23)CC1", "Inhibition": 8}
{"smiles": "O=C(/C=C/c1ccc(Cl)c(Cl)c1)NCCCCCN1CCC(NC(=O)Nc2cc(F)ccc2F)CC1", "Inhibition": 78}
{"smiles": "Br.CCC1N=C(N)N=C(N)N1OCCCOc1c(Cl)cc(Cl)cc1Cl", "note": "(stereo not given)", "Inhibition": 67}
{"smiles": "CS(=O)(=O)c1ccc2nc(NC(=O)c3csnn3)sc2c1", "Inhibition": 3}
{"smiles": "COc1ccc(Cl)cc1N1CCN(CCCNC(=O)c2ccc(-c3nc4cc(Cl)c(F)cc4[nH]3)c(F)c2)CC1", "Inhibition": 21}
{"smiles": "CN(CCN(C)CC(O)c1ccc(Cl)c(Cl)c1)CC(O)c1ccc(Cl)c(Cl)c1.Cl", "note": "(stereo not given)", "Inhibition": 22}
{"smiles": "O=C(/C=C/c1ccc(Cl)cc1)NCCCCCN1CCC(C(=O)Nc2cccc(Cl)c2)CC1", "Inhibition": 22}
{"smiles": "N#Cc1ccc(N[C@@H](CC2CCCCC2)C(=O)N[C@@H]2CCCc3ccccc32)c2ccccc12.O=C(O)C(F)(F)F", "Inhibition": 12}
{"smiles": "COc1ccc(-c2ccc(NC(=O)c3ccc(Cl)cc3)cc2)cc1CN1CCCN(C)CC1.O=C(O)C(F)(F)F", "Inhibition": 27}
{"smiles": "Cl.O=c1cc(NCCCNCc2scc(I)c2I)[nH]c2ccccc12", "Inhibition": 0}
{"smiles": "NS(=O)(=O)c1cccc(Br)c1", "Inhibition": 0}
{"smiles": "CCOc1ccc(NC(=O)c2ccc(CN3CCCN(Cc4cccc(O)c4)CC3)cc2)cc1.O=C(O)C(F)(F)F", "Inhibition": 44}
{"smiles": "CNCCNCc1cccc(-c2ccc(-c3nc4ccccc4[nH]3)s2)c1.O=C(O)C(F)(F)F", "Inhibition": 8}
{"smiles": "CC(CO)(CO)NCc1cc2c3ccccc3c(CNC(C)(CO)CO)cc2c2ccccc12.CS(=O)(=O)O", "Inhibition": 40}
{"smiles": "CCOc1c(Br)cc(Br)cc1CNCCCCNc1nc2ccccc2[nH]1", "Inhibition": 25}
{"smiles": "CCN(CC)CCN(Cc1ccc(-c2ccc(Br)cc2)cc1)C(=O)Cn1c(CCc2cccc(F)c2F)nc(=O)c2ccccc21.O=C(O)C(O)C(O)C(=O)O", "Inhibition": 37}
{"smiles": "Cc1cnc(C(=O)Nc2ccc(-c3cccc(-c4nc5ccccc5[nH]4)c3)cc2)cn1", "Inhibition": 77}
{"smiles": "CS(=O)(=O)CCNCc1cccc(-c2cc3nccc(Nc4ccc(Oc5ccccc5)cc4)c3cc2Cl)c1", "Inhibition": 2}
{"smiles": "CCCCCC(=O)NCC(NCCCNc1cc(=O)c2ccccc2[nH]1)c1cc(Br)cc(Br)c1", "note": "(stereo not given)", "Inhibition": 0}
{"smiles": "CCN(CC)CCNc1c2ccc(Cl)cc2nc2ccc(OC)nc12.Cl", "Inhibition": 20}
{"smiles": "CCCCNCC(O)COc1ccccc1-c1ccc(N/N=C/c2cccc3ccccc23)nn1", "note": "(stereo not given)", "Inhibition": 38}
{"smiles": "Cc1cccc2nc(-c3cccc(-c4cccc(CNCCc5cccn5C)c4)c3)[nH]c12.O=C(O)C(F)(F)F", "Inhibition": 4}
{"smiles": "CN1CCN(CC(=O)Nc2ccc(-c3ccc(-c4nc5ccccc5[nH]4)s3)cc2)CC1", "Inhibition": 12}
{"smiles": "OC(c1ccc(Cl)cc1)(c1ccc(Cl)cc1)C(c1ccc(Cl)cc1)n1ccnc1", "note": "(stereo not given)", "Inhibition": 15}
{"smiles": "CCC(C)NC(=O)Nc1ccc(-c2cccc(-c3nc4ccccc4[nH]3)c2)cc1", "note": "(stereo not given)", "Inhibition": 41}
{"smiles": "O=C(NCCCCN1CCC(C(c2ccccc2)c2ccccc2)CC1)c1ccc(NC(=O)c2ccc(Cl)cc2)cc1", "Inhibition": 12}
{"smiles": "CC1(C)N=C(N)N=C(N)N1OCc1ccc2ccccc2c1", "Inhibition": 65}
{"smiles": "S=C(NN=Cc1ccccn1)NC1CC2C=CC1C2", "note": "(stereo not given)", "Inhibition": 51}
{"smiles": "Cc1[nH]c2ccc(-c3ccc(N(C)C)cc3)cc2c(=O)c1Cl", "Inhibition": 0}
{"smiles": "Cc1cccc2nc(-c3ccc(-c4ccc(CNCCCN5CCCC5=O)cc4)cc3)[nH]c12.O=C(O)C(F)(F)F", "Inhibition": 7}
